Screens: PubChem BioAssay, The Scripps Research Institute Molecular Screening Center
A selection: hits, their analogues and other compounds. The true share with any hit is near 2.3%.
CHRM1 agonist: human M1 muscarinic receptor agonism; AID 588814; 360,000 tested, 0.33% active; activation, % at 3 µM; P11229; CHO-K1 hM1, Fluo-8 calcium fluorescence, agonist mode; 0% DMSO, 100% acetylcholine EC100;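 active = activation above the run's mean compound activation plus 3 SD, cut at about 16% in these data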;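 also: peak over basal fluorescence ratio within a 140 s kinetic read after compound addition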
Target sequence (P11229 whole entry, looked up): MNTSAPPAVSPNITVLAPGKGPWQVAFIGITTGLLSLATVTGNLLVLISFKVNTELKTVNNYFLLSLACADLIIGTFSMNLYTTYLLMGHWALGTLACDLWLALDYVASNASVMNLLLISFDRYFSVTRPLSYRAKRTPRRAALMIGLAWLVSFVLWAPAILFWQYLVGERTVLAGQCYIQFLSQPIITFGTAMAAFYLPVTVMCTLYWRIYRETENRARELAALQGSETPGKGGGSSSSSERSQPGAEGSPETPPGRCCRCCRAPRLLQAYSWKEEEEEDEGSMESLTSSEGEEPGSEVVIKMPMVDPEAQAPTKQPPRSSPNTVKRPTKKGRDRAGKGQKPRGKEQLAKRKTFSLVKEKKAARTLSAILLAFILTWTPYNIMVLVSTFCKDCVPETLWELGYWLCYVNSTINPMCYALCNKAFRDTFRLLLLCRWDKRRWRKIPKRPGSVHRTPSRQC
CHO-K1 Ca PAM: counter-screen for M1 PAMs: effect in parental CHO-K1 cells. ATP EC20, Fluo-8 calcium fluorescence; 0% at ATP EC20, 100% at ATP max. activation, % at 3 µM. 360,000 tested, 0.02% active;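 active = activation above the run cutoff, the mean activation of all test compounds plus 3 SD, cut at about 40% in these data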;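 also: peak over basal fluorescence ratio in a 140 s read after ATP addition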
CHRM1 antagonist: antagonists of human M1 muscarinic receptor | P11229 | CHO-K1 hM1, Fluo-8 calcium fluorescence, ACh EC80 antagonist | inhibition, % at 3 µM | 360,000 tested, 1.3% active | AID 588852;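 active = percent inhibition above its own plate's cutoff, namely the mean of that plate's compound wells plus 3 SD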;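 also: peak over basal fluorescence ratio during 140 s after agonist addition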
CHO-K1 Ca antag: counter-screen for M1 antagonists: effect in parental CHO-K1 cells. 360,000 tested, 0.6% active. ATP-induced calcium, Fluo-8 fluorescence. inhibition, % at 3 µM;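 active = inhibition above a per-plate cutoff, the plate's mean sample inhibition plus 3 SD, cut at about 24% in these data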
M1 PAM: human CHRM1 positive allosteric modulation; P11229; CHO-K1 hM1, Fluo-8 calcium fluorescence, ACh EC20; 0% = ACh EC20, 100% = maximal ACh; activation, % at 3 µM; 360,000 tested, 0.088% active; AID 588819; in the data active = activation above about 19%, passing the limit was not always enough
M1 ag parental: nonselective activator or artifact in parental CHO-K1 cells | Fluo-8 calcium fluorescence; scaled to maximal ATP response, vehicle zero | activation, % at 3 µM | 360,000 tested, 0.48% active | AID 602248; in the data active = activation above about 15%;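 also: untransfected CHO-K1 host cells lacking M1 receptor as counterscreen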
Large screens that a line does not name were inactive.

COC(=O)c1ccc(C2c3[nH]c4ccccc4c3C[C@H]3C(=O)N(C)CC(=O)N23)cc1 (some centres undefined)	none
FC(F)(F)c1ccc(Cl)c(NC(=S)NC2CC2)c1	none
COc1cccc(C(=O)Nc2ccccc2N2CCOCC2)c1	CHO-K1 Ca antag 68, M1 ag parental 91
CCc1nnc(NC(=O)C2CC(=O)N(c3ccc(C)cc3)C2)s1 (centres undefined)	CHO-K1 Ca antag 24
CC(=O)C1C(c2ccc(Cl)cc2)c2c(noc2C)CC1(C)O (centres undefined)	none
COc1cc(-c2cc(C(=O)Nc3ccccc3N3CCOCC3)c3ccccc3n2)cc(OC)c1OC	none
COc1ccc2nc(NC(=O)CN3CCOCC3)sc2c1	CHO-K1 Ca antag 26
O=C(COC(=O)c1c[nH]c(=O)[nH]c1=O)NCc1ccccc1	none
Nc1nc(SCC(=O)Nc2c(Br)cc([N+](=O)[O-])cc2Br)n[nH]1	CHO-K1 Ca antag 29
OCC[C@@H]1C[C@H](O)[C@@H](O)[C@@]2(OCCc3cc(Cl)ccc32)O1	none
CCOC(=O)N1CCN(C(=O)c2ccc(N(Cc3ccccc3Cl)S(C)(=O)=O)cc2)CC1	M1 PAM 32.3
O=C(OCCN1CCCCC1)C1(c2ccccc2)CCCC1	CHRM1 antagonist 100
CCCCOc1ccc(C(O)(CCN2CCOCC2)c2ccccc2)cc1 (centres undefined)	none
COc1ccc(NC(=O)CSc2nnc(-c3ccoc3C)n2CC2CCCO2)cc1 (centres undefined)	CHRM1 antagonist 27
O=C(CN1CCN(C(c2ccccc2)c2ccccc2)CC1)NC(=O)NCc1ccco1	CHRM1 antagonist 30, CHO-K1 Ca antag 27
COC(=O)c1c(NC(=O)C2CC=CCC2C(=O)O)sc2c1CCCCC2 (centres undefined)	none
COc1cc(NC(=O)CCc2nnc3ccc(N4CCOCC4)nn23)cc(OC)c1OC	none
CCN(CC)Cc1cc(CCNC(=O)c2ccc(Cl)cc2)ccc1O	none
O=C(Nc1cc(=O)c2ccccc2o1)N1CCCCC1	none
O=C(CCN1C(=O)C2C3CCC(C3)C2C1=O)OCC(=O)c1ccc(Cl)cc1 (centres undefined)	none
CC(=O)Nc1ccc(Nc2ncnc3c2cnn3-c2cccc(C)c2)cc1	none
O=C(NCCCSc1ccccc1)c1cc(Br)ccc1O	CHRM1 antagonist 30.8
Cc1noc(C)c1CSc1nc2ccccc2[nH]1	CHRM1 antagonist 24
O=C(Cc1ccccc1[N+](=O)[O-])Nc1ccc2c(c1)OCCO2	none
CCCC(=O)N1CCN(c2ccc(NC(=O)c3cc4ccccc4o3)cc2Cl)CC1	CHRM1 antagonist 55
COc1ccc(-c2cc(C(F)(F)F)nc(SCc3cccc(C(=O)O)c3)n2)cc1	none
CCOC(=O)C1CCN(Cc2ccc(OCc3ccccc3)cc2)CC1	CHRM1 antagonist 49
CCn1c(NCc2ccco2)nc2ccccc21	none
COc1ccc(NC(=O)C2(c3ccccc3)CCCC2)cc1	none
CS(=O)(=O)N1CCN(CC2CC3C=CC2C3)CC1 (centres undefined)	CHRM1 agonist 44.6
CC(C)C(=O)N1CCC1(C)C(=O)NCc1ccc(C(C)(C)C)cc1 (centres undefined)	none
Cc1c(/C(O)=C2/C(=O)C(=O)N(CCN3CCOCC3)C2c2ccccn2)cnn1-c1ccccc1 (centres undefined)	none
COc1cccc(OC)c1OCCCN1CCC(Cc2ccccc2)CC1	CHRM1 antagonist 45
CC(=O)NC(c1ccccc1)c1nc(-c2cccc(CO)c2)cs1 (centres undefined)	none
COc1ccc2cc(C(=O)C3CCCN(Cc4cccc(C)n4)C3)ccc2c1 (centres undefined)	CHRM1 antagonist 60
Cc1cccc(C(=O)OC(C)C(=O)Nc2ccc(S(=O)(=O)N3CCCC3)cc2)c1O (centres undefined)	CHRM1 antagonist 29.2
Cc1noc(C)c1C(=O)OCC(=O)NC1CC1	CHRM1 antagonist 14
Cc1cccc(CN2CCCC(C(=O)c3ccc4c5c(cccc35)CC4)C2)n1 (centres undefined)	CHRM1 antagonist 95
CN[C@@H](C)C(=O)NC[C@H]1O[C@@H](n2cnc3c(N)ncnc32)[C@H](O)[C@@H]1O	none
COc1cccc(N2CCN(c3ccc4nnc(CCC(=O)Nc5ncccc5C)n4n3)CC2)c1	CHRM1 antagonist 38
O=C(Nc1cccnc1)Nc1ccc(F)c(Cl)c1	M1 ag parental 16
